Data from PubChem BioAssay (EPA / NIEHS).
Results filed as inconclusive are left out. Active and inactive are the calls of the source. The calls were made as follows, unless noted: active = hit-call score of the fitted dose curve at least 0.9, where 1 is the maximum; inconclusive = response in the unintended direction; inactive = score below 0.9.

How the values were obtained:
[1] = ATG_TAL_CIS: Attagene CIS-FACTORIAL HepG2 Assay for human TAL Basal Promoter (AID 2282966; active = hit-call score of the fitted dose curve at least 0.9, where 1 is the maximum; inactive = score below 0.9;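 also: background control endpoint measuring basal TAL promoter reporter mRNA not a specific factor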); conditions: HepG2 Attagene cis-factorial TAL promoter reporter; actives raise or lower the signal
Summary of the method: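 Human hepatoma HepG2 cells, transfected with promoter-regulated reporter units, were treated 24 h. Reporter transcript levels, measured through RT-PCR and capillary electrophoresis, were fitted for gain or loss relative to DMSO.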

[2] = ATG_TGFb_CIS: Attagene CIS-FACTORIAL HepG2 Assay for human Transforming Growth Factor (TGF) (AID 2282967; active = hit-call score of the fitted dose curve at least 0.9, where 1 is the maximum; inactive = score below 0.9); conditions: HepG2 Attagene CIS TGFb reporter, mRNA transcription; actives raise or lower the signal
Summary of the method: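 Cells were dosed for 24 hours, after which total RNA was reverse-transcribed and reporter sequences amplified, labeled and sized by capillary electrophoresis. Activity was fitted in both directions against DMSO.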

[3] = target: Estrogen receptor (Homo sapiens) (UniProt P03372); assay: ATG_ERa_TRANS: Attagene TRANS-FACTORIAL HepG2 Assay for human Estrogen Receptor alpha (ERa) (AID 2282970); conditions: HepG2 Attagene TRANS ERa GAL4 reporter, mRNA
Summary of the method: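 Signal derives from fluorescence of labelled reporter PCR fragments separated by capillary electrophoresis. HepG2 cells transiently carrying multiple GAL4-UAS reporter units were treated 24 hours, and induction above DMSO baseline was fitted as activity.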

[4] = target: X-box-binding protein 1 (Homo sapiens) (UniProt P17861); assay: ATG_Xbp1_CIS: Attagene CIS-FACTORIAL HepG2 Assay for human X-box Binding Protein 1 (XBP1) (AID 2282972; active = hit-call score of the fitted dose curve at least 0.9, where 1 is the maximum; inactive = score below 0.9); conditions: HepG2 XBP1 cis-element reporter, Attagene multiplex; actives raise or lower the signal
Summary of the method: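 Human hepatoma HepG2, cis-element reporter system, 24 h treatment; mRNA quantified by RT-PCR/CE fluorescence; fit relative to DMSO.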

[5] = ATG_M_19_TRANS: Attagene TRANS-FACTORIAL HepG2 Assay for M19 Transcription Factor (Internal Marker) (AID 2282974); conditions: HepG2 Attagene TRANS-FACTORIAL M19 internal marker reporter
Summary of the method: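 24 h chemical exposure of transiently transfected HepG2 (MRTU library). RNA → oligo(dT) RT → PCR → 6-FAM labelling → HpaI cut → CE fluorescence. Positive-direction fit vs DMSO baseline; background internal-marker readout.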

[6] = ATG_GAL4_TRANS: Attagene TRANS-FACTORIAL HepG2 Assay for GAL4 (Internal Marker) (AID 2282976); conditions: HepG2 Attagene TRANS GAL4 internal marker reporter
Summary of the method: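 Liver HepG2 line bearing multiplexed GAL4-UAS reporter constructs; 24 h chemical treatment. Transcripts were quantified as fluorescent fragments on capillary electrophoresis after RT-PCR and HpaI cut, with activity fitted upward from DMSO.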

[7] = target: Glucocorticoid receptor (Homo sapiens) (UniProt P04150); assay: ATG_GR_TRANS: Attagene TRANS-FACTORIAL HepG2 Assay for human Glucocorticoid Receptor (GR) (AID 2282978); conditions: HepG2 Attagene TRANS GR reporter, mRNA transcription;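 also: activators score as hits since higher reporter transcript over DMSO is fitted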
Summary of the method: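 Transient MRTU transfection of HepG2 (GAL4-UAS reporters, exogenous NR-GAL4 chimeras), 24 h dosing. Readout: reporter transcript via RT-PCR + capillary electrophoresis fluorescence. Positive direction vs DMSO baseline.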

[8] = target: Bile acid receptor (Homo sapiens) (UniProt Q96RI1); assay: ATG_FXR_TRANS: Attagene TRANS-FACTORIAL HepG2 Assay for Farnesoid X Receptor (FXR) (AID 2282979); conditions: HepG2 Attagene TRANS FXR-GAL4 reporter transcription;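 also: hits raise reporter mRNA above DMSO so AC50 marks FXR activation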
Summary of the method: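 After 24 h chemical treatment of transfected HepG2 cells, GAL4-UAS reporter transcripts driven by an exogenous FXR-GAL4 fusion were measured by RT-PCR and capillary electrophoresis. Increases over DMSO were fitted.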

[9] = target: Oxysterols receptor LXR-alpha (Homo sapiens) (UniProt Q13133); assay: ATG_LXRa_TRANS: Attagene TRANS-FACTORIAL HepG2 Assay for human Liver X Receptor alpha (LXRa) (AID 2282980); conditions: HepG2 Attagene TRANS reporter, LXRa transactivation
Summary of the method: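 In this multiplexed TRANS system, compounds act on HepG2 cells carrying GAL4-UAS reporter units and a receptor-GAL4 fusion for 24 h. Induced reporter RNA is amplified, fluorescently labelled and sized by capillary electrophoresis, with DMSO as baseline.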

[10] = target: Oxysterols receptor LXR-beta (Homo sapiens) (UniProt P55055); assay: ATG_LXRb_TRANS: Attagene TRANS-FACTORIAL HepG2 Assay for human Liver X Receptor beta (LXRb) (AID 2282981); conditions: HepG2 Attagene TRANS GAL4-LXRb reporter, mRNA
Summary of the method: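 Readout: fluorescent reporter mRNA fragments resolved by capillary electrophoresis after RT-PCR. System: transiently transfected human HepG2, exogenous LXRb-Gal4 chimera driving GAL4-UAS reporter, 24 h dosing. Activity fitted upward against DMSO baseline.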

[11] = target: Nuclear respiratory factor 1 (Homo sapiens) (UniProt Q16656); assay: ATG_NRF1_CIS: Attagene CIS-FACTORIAL HepG2 Assay for human Nuclear Respiratory Factor 1 (NRF1) Orphan Gene (AID 2282987; active = hit-call score of the fitted dose curve at least 0.9, where 1 is the maximum; inactive = score below 0.9); conditions: HepG2 NRF1 cis-element reporter, Attagene multiplex; actives raise or lower the signal
Summary of the method: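 Endogenous NRF1-driven reporter transcription measured in transiently transfected human HepG2 liver cells. Readout: reporter mRNA by RT-PCR and capillary electrophoresis with fluorescence detection, 24 h post-dosing. Gain or loss of signal fitted relative to DMSO baseline.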

[12] = target: Steroid hormone receptor ERR1 (Homo sapiens) (UniProt P11474); assay: ATG_ERRa_TRANS: Attagene TRANS-FACTORIAL HepG2 Assay for human Estrogen-Related Receptor alpha (ERRa) (AID 2282971); conditions: HepG2 Attagene TRANS reporter, ERRa transactivation
Summary of the method: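 Signal gain relative to DMSO for an ERRa-Gal4 chimeric receptor, read as reporter mRNA by RT-PCR/capillary electrophoresis. Human HepG2 liver cells, transient multiplex reporter transfection, 24 h chemical exposure.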

[13] = ATG_M_32_TRANS: Attagene TRANS-FACTORIAL HepG2 Assay for M32 Transcription Factor (Internal Marker) (AID 2282984); conditions: HepG2 Attagene TRANS M32 internal marker reporter
Summary of the method: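 Read-out: fluorescent reporter cDNA fragments resolved by capillary electrophoresis after RT-PCR of total RNA. Transfected HepG2 cells were exposed to chemical for 24 h. Activity scored in the positive direction relative to DMSO.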

[14] = target: Transcriptional activator Myb (Homo sapiens) (UniProt P10242); assay: ATG_Myb_CIS: Attagene CIS-FACTORIAL HepG2 Assay for human Myeloblastosis (Myb) Proto-Oncogene Transcription Factor (AID 2282986; active = hit-call score of the fitted dose curve at least 0.9, where 1 is the maximum; inactive = score below 0.9); conditions: HepG2 Attagene CIS-FACTORIAL Myb reporter transcription; actives raise or lower the signal
Summary of the method: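 HepG2, transient MRTU transfection (cis-element promoters, endogenous TF activity), 24 h compound exposure. Readout: reporter mRNA via RT-PCR, 6-FAM labeling, HpaI digest, capillary electrophoresis. Gain/loss fit vs DMSO.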

[15] = target: Estrogen-related receptor gamma (Homo sapiens) (UniProt P62508); assay: ATG_ERRg_TRANS: Attagene TRANS-FACTORIAL HepG2 Assay for human Estrogen-Related Receptor gamma (ERRg) (AID 2282977); conditions: HepG2 Attagene TRANS reporter, ERRg transactivation;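 also: hits increase reporter signal over DMSO so potencies reflect activators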
Summary of the method: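 Exogenous NR-Gal4 chimera activity was assessed in HepG2 cells bearing transfected GAL4-UAS reporters. After 24 h dosing, total RNA underwent RT-PCR, fluorescent primer extension and HpaI digestion before capillary electrophoresis, with gain of signal scored against DMSO.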

[16] = ATG_M_06_TRANS: Attagene TRANS-FACTORIAL HepG2 Assay for M06 Transcription Factor (Internal Marker) (AID 2282983); conditions: HepG2 Attagene TRANS M06 internal marker reporter
Summary of the method: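 Multi-reporter-transfected HepG2, 24 h treatment; reporter transcripts quantified via RT-PCR, primer-extension labelling and CE. DMSO-normalized gain-of-signal fit.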

[17] = target: Hepatocyte nuclear factor 4-alpha (Homo sapiens) (UniProt P41235); assay: ATG_HNF4a_TRANS: Attagene TRANS-FACTORIAL HepG2 Assay for human Hepatocyte Nuclear Factor 4 alpha (HNF4a) (AID 2282982); conditions: HepG2 HNF4a transactivation reporter, mRNA readout
Summary of the method: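 Transient MRTU transfection of HepG2, 24 h dosing. Readout: reporter mRNA via RT-PCR + capillary electrophoresis, fluorescence; activity fit upward relative to DMSO control.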

[18] = target: Nuclear receptor subfamily 1 group I member 3 (Homo sapiens) (UniProt Q14994); assay: ATG_CAR_TRANS: Attagene TRANS-FACTORIAL HepG2 Assay for human Constitutive Androstane Receptor (CAR) (AID 2282969); conditions: HepG2 Attagene TRANS-FACTORIAL CAR reporter;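 also: activators raise reporter mRNA above DMSO so AC50 marks induction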
Summary of the method: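 Transiently transfected HepG2, multiplex TRANS reporters (CAR-Gal4 chimera driving GAL4-UAS reporter). 24 h dosing. Readout: reporter transcript by RT-PCR + capillary electrophoresis, fluorescence intensity; positive direction vs DMSO.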

[19] = target: Nuclear receptor subfamily 4 group A member 2 (Homo sapiens) (UniProt P43354); assay: ATG_NURR1_TRANS: Attagene TRANS-FACTORIAL HepG2 Assay for human Nuclear Receptor Related Protein 1 (NURR1) (AID 2282985); conditions: HepG2 Attagene TRANS reporter, mRNA readout
Summary of the method: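 Read-out: reporter mRNA induction by RT-PCR plus capillary electrophoresis with fluorescence detection, after 24 h dosing of transfected HepG2 cells. Exogenous NR-Gal4 chimera activity drives GAL4-UAS reporter; activity fitted upward versus DMSO.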

Measured: outcome

Chain of Transcriptional activator Myb (Homo sapiens) (P10242 whole entry, looked up): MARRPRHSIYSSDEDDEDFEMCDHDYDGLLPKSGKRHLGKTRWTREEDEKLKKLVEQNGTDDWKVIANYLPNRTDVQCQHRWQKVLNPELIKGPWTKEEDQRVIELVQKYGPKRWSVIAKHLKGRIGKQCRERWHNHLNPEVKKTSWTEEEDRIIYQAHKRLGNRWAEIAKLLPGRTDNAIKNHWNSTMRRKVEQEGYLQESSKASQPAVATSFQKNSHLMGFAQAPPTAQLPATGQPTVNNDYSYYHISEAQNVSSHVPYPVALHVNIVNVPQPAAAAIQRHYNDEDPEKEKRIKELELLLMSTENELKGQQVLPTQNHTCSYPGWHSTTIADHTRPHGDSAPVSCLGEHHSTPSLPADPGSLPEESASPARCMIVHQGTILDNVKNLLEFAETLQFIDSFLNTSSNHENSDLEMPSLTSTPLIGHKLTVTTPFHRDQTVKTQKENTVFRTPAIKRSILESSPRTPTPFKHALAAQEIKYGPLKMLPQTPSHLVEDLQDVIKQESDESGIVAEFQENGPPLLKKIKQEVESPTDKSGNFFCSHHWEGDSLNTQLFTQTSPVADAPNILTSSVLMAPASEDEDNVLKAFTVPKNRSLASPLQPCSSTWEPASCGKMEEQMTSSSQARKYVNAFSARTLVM
Chain of Estrogen receptor (Homo sapiens) (P03372 whole entry, looked up, the tested form may be a part): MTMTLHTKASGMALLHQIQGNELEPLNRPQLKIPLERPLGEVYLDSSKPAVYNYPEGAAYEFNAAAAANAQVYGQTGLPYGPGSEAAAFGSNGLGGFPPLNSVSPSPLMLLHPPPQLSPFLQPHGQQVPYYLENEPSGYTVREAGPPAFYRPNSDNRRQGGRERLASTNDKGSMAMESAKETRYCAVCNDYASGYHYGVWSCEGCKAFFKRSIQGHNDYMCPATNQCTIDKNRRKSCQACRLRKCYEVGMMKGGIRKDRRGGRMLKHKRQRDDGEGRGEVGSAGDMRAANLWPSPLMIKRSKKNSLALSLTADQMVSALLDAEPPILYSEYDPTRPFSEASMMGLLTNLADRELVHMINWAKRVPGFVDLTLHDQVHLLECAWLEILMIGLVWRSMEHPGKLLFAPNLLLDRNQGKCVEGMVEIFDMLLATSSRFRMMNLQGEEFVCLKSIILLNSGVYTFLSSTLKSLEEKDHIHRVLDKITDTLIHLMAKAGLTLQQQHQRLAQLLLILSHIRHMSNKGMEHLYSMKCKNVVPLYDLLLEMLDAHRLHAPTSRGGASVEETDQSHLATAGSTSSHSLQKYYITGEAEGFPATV
Chain of Oxysterols receptor LXR-alpha (Homo sapiens) (Q13133 whole entry, looked up, the tested form may be a part): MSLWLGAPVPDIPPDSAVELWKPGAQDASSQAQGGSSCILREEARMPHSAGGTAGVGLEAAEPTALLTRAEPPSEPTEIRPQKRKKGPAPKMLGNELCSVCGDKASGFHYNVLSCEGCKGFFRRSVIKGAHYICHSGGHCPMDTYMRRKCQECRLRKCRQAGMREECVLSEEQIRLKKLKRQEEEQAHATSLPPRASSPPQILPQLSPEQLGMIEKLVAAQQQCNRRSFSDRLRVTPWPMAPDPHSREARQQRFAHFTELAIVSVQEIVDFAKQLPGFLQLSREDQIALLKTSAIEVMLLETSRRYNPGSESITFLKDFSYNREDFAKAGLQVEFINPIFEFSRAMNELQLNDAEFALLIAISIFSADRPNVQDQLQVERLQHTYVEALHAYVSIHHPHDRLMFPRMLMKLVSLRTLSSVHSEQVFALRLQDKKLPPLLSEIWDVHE
Chain of Nuclear receptor subfamily 4 group A member 2 (Homo sapiens) (P43354 whole entry, looked up, the tested form may be a part): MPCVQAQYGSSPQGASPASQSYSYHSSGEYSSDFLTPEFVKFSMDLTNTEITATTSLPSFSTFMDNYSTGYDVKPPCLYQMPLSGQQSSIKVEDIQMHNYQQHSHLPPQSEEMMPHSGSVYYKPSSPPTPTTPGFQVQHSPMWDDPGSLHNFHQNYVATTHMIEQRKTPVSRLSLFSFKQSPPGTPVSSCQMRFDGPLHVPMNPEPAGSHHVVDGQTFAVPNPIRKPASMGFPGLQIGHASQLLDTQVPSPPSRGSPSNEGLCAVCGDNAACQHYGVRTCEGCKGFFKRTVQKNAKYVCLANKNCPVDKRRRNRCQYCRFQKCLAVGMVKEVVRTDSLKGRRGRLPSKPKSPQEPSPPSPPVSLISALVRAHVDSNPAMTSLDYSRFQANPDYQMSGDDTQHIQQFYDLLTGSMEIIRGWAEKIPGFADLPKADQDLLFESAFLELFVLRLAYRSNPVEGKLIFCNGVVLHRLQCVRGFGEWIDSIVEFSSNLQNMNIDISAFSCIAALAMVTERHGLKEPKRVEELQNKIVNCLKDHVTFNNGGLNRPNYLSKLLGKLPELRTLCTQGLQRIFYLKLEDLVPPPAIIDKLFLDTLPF
Chain of Glucocorticoid receptor (Homo sapiens) (P04150 whole entry, looked up, the tested form may be a part): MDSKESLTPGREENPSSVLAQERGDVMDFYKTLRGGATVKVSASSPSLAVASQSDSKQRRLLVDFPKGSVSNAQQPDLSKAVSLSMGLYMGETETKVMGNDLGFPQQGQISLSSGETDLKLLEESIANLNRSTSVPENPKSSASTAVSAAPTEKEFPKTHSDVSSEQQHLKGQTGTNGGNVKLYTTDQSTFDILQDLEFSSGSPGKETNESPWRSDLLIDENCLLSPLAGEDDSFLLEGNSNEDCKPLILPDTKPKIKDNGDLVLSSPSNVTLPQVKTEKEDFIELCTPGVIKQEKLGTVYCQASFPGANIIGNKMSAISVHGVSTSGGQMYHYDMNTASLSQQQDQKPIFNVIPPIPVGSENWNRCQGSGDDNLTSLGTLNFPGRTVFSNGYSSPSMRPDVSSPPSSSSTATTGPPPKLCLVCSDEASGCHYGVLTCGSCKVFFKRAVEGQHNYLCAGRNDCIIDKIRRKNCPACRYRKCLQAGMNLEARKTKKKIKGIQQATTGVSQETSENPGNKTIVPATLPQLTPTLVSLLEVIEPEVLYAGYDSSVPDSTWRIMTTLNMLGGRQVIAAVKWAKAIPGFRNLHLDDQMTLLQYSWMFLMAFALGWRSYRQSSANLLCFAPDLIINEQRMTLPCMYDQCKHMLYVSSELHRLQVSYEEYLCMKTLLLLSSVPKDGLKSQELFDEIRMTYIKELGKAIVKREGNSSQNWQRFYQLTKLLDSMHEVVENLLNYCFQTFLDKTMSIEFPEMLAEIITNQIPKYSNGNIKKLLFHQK
Chain of Nuclear respiratory factor 1 (Homo sapiens) (Q16656 whole entry, looked up): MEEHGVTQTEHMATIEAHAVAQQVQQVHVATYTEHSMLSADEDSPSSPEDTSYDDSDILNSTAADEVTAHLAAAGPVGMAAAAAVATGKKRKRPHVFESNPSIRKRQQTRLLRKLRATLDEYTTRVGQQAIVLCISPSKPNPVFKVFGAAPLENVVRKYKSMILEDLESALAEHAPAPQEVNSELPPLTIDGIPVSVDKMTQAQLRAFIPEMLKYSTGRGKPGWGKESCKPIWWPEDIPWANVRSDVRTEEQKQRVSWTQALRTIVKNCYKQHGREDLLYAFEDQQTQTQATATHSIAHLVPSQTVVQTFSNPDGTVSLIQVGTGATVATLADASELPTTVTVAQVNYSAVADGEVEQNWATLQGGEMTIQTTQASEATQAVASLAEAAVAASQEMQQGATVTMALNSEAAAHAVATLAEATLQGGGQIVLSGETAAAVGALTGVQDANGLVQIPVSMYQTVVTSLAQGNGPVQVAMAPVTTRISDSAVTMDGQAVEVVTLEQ
Chain of X-box-binding protein 1 (Homo sapiens) (P17861 whole entry, looked up): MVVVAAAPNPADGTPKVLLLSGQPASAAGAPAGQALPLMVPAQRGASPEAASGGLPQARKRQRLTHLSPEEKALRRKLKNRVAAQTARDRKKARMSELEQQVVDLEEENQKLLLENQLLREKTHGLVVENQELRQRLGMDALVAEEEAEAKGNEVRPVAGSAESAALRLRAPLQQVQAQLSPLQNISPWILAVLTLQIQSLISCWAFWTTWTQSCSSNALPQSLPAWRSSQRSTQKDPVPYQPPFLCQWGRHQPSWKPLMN
Chain of Oxysterols receptor LXR-beta (Homo sapiens) (P55055 whole entry, looked up, the tested form may be a part): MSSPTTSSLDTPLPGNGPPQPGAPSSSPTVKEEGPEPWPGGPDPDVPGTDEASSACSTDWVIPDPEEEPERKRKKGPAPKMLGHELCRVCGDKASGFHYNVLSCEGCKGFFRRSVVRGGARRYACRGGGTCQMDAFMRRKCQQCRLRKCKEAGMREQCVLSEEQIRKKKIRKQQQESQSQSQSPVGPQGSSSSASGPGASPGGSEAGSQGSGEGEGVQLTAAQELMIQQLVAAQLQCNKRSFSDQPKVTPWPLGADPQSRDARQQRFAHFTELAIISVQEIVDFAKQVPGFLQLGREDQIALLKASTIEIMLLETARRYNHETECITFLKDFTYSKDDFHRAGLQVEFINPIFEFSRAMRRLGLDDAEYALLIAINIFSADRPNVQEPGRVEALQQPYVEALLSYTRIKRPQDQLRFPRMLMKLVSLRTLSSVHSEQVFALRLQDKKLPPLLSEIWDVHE
Chain of Hepatocyte nuclear factor 4-alpha (Homo sapiens) (P41235 whole entry, looked up): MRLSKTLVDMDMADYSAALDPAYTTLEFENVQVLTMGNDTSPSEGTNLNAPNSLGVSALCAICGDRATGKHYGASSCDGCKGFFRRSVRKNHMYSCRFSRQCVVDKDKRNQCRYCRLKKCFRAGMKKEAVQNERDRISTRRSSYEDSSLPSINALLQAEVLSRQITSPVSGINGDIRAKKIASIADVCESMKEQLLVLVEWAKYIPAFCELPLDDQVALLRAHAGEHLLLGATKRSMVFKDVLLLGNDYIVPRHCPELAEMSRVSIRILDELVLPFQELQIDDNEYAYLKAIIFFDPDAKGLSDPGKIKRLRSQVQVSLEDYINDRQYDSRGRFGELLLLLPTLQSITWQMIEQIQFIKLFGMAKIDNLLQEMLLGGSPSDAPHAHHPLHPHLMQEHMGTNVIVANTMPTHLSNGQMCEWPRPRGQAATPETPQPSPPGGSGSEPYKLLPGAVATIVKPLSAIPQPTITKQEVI

CC(=O)c1ccc[nH]1
inactive: [1] | [2] | [3] | [4] | [5] | [6] | [7] | [8] | [9] | [10] | [11]

O=C1CC2CC1C1CCCC21 (stereo not given)
inactive: [1] | [2] | [3] | [12] | [4] | [5] | [6] | [7] | [13] | [14] | [11]

COC=O
inactive: [1] | [2] | [4] | [15] | [9] | [16] | [13] | [14] | [11]

CCCCCCCCCCCCCCCC(=O)OCC
inactive: [1] | [2] | [3] | [4] | [5] | [6] | [7] | [9] | [10] | [13]

CC(=O)OC1C2(C)CCC(C2)C1(C)C (stereo not given)
inactive: [1] | [2] | [3] | [4] | [15] | [7] | [10] | [17] | [16] | [11]

CC(C)(C)C1CCCCC1=O (stereo not given)
inactive: [1] | [2] | [3] | [4] | [6] | [7] | [10] | [17] | [16] | [13] | [14] | [11]

Cc1c(C)c([N+](=O)[O-])c(C(C)(C)C)c([N+](=O)[O-])c1C
inactive: [1] | [2] | [18] | [12] | [4] | [5] | [10] | [16] | [13] | [14]

CCCCCCCCCCCCCCCCCC#N
inactive: [1] | [2] | [18] | [3] | [4] | [6] | [7] | [9] | [17] | [16] | [13] | [19] | [14] | [11]

NC(=O)OCC(COC(N)=O)c1ccccc1
inactive: [1] | [2] | [3] | [4] | [6] | [17] | [16] | [19] | [14] | [11]

CCCCCCCC/C=C\CCCCCCCC(=O)O
inactive: [1] | [2] | [3] | [4] | [6] | [7] | [8] | [9] | [16] | [13] | [19] | [14] | [11]
